# Assay results taken from PubChem BioAssay (EPA / NIEHS).
# Records with an inconclusive call do not appear. Activity calls are given as the source filed them. How the source made its calls, unless noted: active means hit-call score of the fitted dose curve at least 0.9, where 1 is the maximum; inactive means score below 0.9.
# Columns and labels:
# [1] = ATG_TCF_b_cat_CIS: Attagene CIS-FACTORIAL HepG2 Assay for human T-Cell-Factor with beta-catenin (TCF/b-cat) (AID 2282965); conditions: HepG2 TCF/beta-catenin cis-reporter transcription, actives raise or lower the signal
# Summary of the method: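 Measured: reporter mRNA in HepG2 transiently transfected with cis-promoter reporter units, 24 h after chemical addition. Fitting was bidirectional, DMSO as negative control.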
# [2] = ATG_TAL_CIS: Attagene CIS-FACTORIAL HepG2 Assay for human TAL Basal Promoter (AID 2282966); conditions: HepG2 Attagene cis-factorial TAL promoter reporter; actives raise or lower the signal;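 further: background control endpoint measuring basal TAL promoter reporter mRNA not a specific factor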
# Summary of the method: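 Transiently transfected HepG2 (cis-regulated reporter units), 24 h treatment, mRNA read by fluorescent CE after RT-PCR; bidirectional fit, DMSO baseline.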
# [3] = ATG_TGFb_CIS: Attagene CIS-FACTORIAL HepG2 Assay for human Transforming Growth Factor (TGF) (AID 2282967); conditions: HepG2 Attagene CIS TGFb reporter, mRNA transcription; actives raise or lower the signal
# Summary of the method: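 HepG2 cells transiently transfected with cis-promoter-driven multiple reporter units measure endogenous TF activity; reporter mRNA quantified at 24 h by RT-PCR, FAM labeling, HpaI digestion and capillary electrophoresis. Bidirectional fit vs DMSO.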
# [4] = ATG_VDRE_CIS: Attagene CIS-FACTORIAL HepG2 Assay for human Vitamin D Receptor Element (VDRE) (AID 2282968); conditions: HepG2 VDRE cis-reporter transcription, actives raise or lower the signal
# Summary of the method: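 Measures endogenous factor activity through cis-element-driven reporter transcripts in transiently transfected HepG2. Cells are treated 24 h; reporter mRNA is quantified by RT-PCR and capillary electrophoresis; fitting is bidirectional.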
# [5] = biological target: Estrogen receptor (Homo sapiens) (UniProt P03372); assay: ATG_ERa_TRANS: Attagene TRANS-FACTORIAL HepG2 Assay for human Estrogen Receptor alpha (ERa) (AID 2282970; active means hit-call score of the fitted dose curve at least 0.9, where 1 is the maximum); conditions: HepG2 Attagene TRANS ERa GAL4 reporter, mRNA
# Chain of Estrogen receptor (Homo sapiens) (P03372 whole entry, looked up, the tested form may be a part): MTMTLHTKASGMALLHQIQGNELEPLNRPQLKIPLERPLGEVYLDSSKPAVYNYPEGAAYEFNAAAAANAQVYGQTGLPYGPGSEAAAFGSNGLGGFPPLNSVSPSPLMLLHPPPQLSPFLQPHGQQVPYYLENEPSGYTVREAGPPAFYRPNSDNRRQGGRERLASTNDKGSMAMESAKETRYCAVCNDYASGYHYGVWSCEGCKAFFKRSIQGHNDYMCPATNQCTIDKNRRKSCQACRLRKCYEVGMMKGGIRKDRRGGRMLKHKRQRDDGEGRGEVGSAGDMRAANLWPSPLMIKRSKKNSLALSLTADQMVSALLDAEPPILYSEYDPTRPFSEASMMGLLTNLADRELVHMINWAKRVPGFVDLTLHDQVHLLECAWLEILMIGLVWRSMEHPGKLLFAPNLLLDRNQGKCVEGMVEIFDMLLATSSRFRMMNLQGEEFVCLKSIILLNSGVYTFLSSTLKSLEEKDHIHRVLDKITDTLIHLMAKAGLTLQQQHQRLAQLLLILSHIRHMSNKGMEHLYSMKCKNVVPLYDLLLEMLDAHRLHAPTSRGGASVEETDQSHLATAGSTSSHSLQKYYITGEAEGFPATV
# Summary of the method: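 One of 30 multiplexed endpoints from a HepG2 TRANS system, this one reports ERa-Gal4-driven reporter mRNA. Transcripts were quantified 24 hours post-dosing by fluorescent RT-PCR and capillary electrophoresis, with activity scored as induction over DMSO.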
# [6] = biological target: X-box-binding protein 1 (Homo sapiens) (UniProt P17861); assay: ATG_Xbp1_CIS: Attagene CIS-FACTORIAL HepG2 Assay for human X-box Binding Protein 1 (XBP1) (AID 2282972); conditions: HepG2 XBP1 cis-element reporter, Attagene multiplex; actives raise or lower the signal
# Chain of X-box-binding protein 1 (Homo sapiens) (P17861 whole entry, looked up): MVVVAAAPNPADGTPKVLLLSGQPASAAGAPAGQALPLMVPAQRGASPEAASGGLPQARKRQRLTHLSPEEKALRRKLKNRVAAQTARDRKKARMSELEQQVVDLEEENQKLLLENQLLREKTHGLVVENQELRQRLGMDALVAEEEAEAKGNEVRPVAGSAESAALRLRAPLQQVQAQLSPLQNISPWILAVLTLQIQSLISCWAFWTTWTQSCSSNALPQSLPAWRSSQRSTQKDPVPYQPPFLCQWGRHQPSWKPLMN
# Summary of the method: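 Human hepatoma HepG2, cis-element reporter system, 24 h treatment; mRNA quantified by RT-PCR/CE fluorescence; fit relative to DMSO.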
# [7] = biological target: Nuclear receptor subfamily 1 group I member 3 (Homo sapiens) (UniProt Q14994); assay: ATG_CAR_TRANS: Attagene TRANS-FACTORIAL HepG2 Assay for human Constitutive Androstane Receptor (CAR) (AID 2282969; active means hit-call score of the fitted dose curve at least 0.9, where 1 is the maximum;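 further: activators raise reporter mRNA above DMSO so AC50 marks induction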); conditions: HepG2 Attagene TRANS-FACTORIAL CAR reporter
# Chain of Nuclear receptor subfamily 1 group I member 3 (Homo sapiens) (Q14994 whole entry, looked up, the tested form may be a part): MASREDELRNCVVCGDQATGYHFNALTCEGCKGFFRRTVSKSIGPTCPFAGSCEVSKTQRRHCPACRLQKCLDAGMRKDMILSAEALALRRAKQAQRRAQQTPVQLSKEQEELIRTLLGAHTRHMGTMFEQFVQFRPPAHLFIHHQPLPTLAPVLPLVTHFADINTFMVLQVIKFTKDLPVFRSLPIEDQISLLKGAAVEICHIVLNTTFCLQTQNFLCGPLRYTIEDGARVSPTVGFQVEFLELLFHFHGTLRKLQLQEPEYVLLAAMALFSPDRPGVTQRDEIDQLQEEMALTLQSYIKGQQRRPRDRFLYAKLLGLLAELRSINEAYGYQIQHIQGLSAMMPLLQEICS
# Summary of the method: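 Signal is reporter mRNA induction relative to DMSO, measured 24 h after dosing by RT-PCR with fluorescent primer extension and capillary electrophoresis. Human HepG2 liver cells carried transiently transfected chimeric NR-Gal4/GAL4-UAS reporter constructs.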
# [8] = ATG_M_19_TRANS: Attagene TRANS-FACTORIAL HepG2 Assay for M19 Transcription Factor (Internal Marker) (AID 2282974; active means hit-call score of the fitted dose curve at least 0.9, where 1 is the maximum); conditions: HepG2 Attagene TRANS-FACTORIAL M19 internal marker reporter
# Summary of the method: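 Gain-of-signal in reporter mRNA, relative to DMSO, was scored from capillary electrophoresis fluorescence. HepG2 cells carried transiently transfected multiple reporter transcription units and were incubated with test chemicals for 24 h.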
# [9] = biological target: Steroid hormone receptor ERR1 (Homo sapiens) (UniProt P11474); assay: ATG_ERRa_TRANS: Attagene TRANS-FACTORIAL HepG2 Assay for human Estrogen-Related Receptor alpha (ERRa) (AID 2282971; active means hit-call score of the fitted dose curve at least 0.9, where 1 is the maximum); conditions: HepG2 Attagene TRANS reporter, ERRa transactivation
# Chain of Steroid hormone receptor ERR1 (Homo sapiens) (P11474 whole entry, looked up, the tested form may be a part): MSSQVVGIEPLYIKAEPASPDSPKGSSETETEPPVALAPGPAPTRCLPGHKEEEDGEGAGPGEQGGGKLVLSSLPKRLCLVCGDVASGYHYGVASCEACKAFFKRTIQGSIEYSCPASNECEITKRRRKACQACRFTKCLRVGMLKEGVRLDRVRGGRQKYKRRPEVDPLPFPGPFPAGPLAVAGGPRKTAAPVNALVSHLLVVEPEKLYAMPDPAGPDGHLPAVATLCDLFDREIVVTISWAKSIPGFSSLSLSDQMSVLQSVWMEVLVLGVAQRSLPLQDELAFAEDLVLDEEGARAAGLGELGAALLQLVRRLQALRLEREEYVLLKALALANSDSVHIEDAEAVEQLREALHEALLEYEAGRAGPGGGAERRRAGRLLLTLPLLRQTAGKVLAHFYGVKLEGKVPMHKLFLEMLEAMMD
# Summary of the method: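 HepG2 cells transiently transfected with multiplexed GAL4-UAS reporter units reading chimeric ERRa-Gal4 activity; 24 h compound exposure. Reporter mRNA measured by RT-PCR, 6-FAM labelling, HpaI digest and capillary electrophoresis; gain of signal fitted versus DMSO baseline.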
# [10] = biological target: Androgen receptor (Homo sapiens) (UniProt P10275); assay: ATG_AR_TRANS: Attagene TRANS-FACTORIAL HepG2 Assay for human Androgen Receptor (AR) (AID 2282973; active means hit-call score of the fitted dose curve at least 0.9, where 1 is the maximum); conditions: HepG2 Attagene TRANS-FACTORIAL AR reporter transcription
# Chain of Androgen receptor (Homo sapiens) (P10275 whole entry, looked up): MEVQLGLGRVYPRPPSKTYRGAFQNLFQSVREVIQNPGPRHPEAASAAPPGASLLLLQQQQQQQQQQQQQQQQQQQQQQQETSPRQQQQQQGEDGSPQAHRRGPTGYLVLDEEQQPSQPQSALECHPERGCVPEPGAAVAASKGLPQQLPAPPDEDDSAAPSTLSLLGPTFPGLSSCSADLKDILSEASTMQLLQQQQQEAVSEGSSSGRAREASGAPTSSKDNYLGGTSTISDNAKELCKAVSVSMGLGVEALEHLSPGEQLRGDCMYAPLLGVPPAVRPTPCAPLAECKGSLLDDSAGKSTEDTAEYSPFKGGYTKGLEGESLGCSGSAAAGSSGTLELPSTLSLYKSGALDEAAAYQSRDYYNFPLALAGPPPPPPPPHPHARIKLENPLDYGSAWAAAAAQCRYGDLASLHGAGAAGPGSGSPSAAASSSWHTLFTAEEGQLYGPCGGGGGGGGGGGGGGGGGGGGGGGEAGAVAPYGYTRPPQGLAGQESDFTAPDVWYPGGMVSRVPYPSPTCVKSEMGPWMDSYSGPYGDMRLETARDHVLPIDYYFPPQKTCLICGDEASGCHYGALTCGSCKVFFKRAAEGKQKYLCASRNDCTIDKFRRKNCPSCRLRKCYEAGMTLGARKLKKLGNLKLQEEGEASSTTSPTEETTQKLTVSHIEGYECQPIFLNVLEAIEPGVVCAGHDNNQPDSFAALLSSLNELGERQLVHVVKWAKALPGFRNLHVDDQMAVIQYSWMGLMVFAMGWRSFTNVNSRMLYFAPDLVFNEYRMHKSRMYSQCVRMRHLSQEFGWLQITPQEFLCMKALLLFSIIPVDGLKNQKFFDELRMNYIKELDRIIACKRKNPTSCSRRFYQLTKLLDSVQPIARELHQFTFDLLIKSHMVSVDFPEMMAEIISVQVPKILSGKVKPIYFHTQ
# Procedure: ATG_TRANS is a cell-based, multiplexed-readout assay that uses HepG2, a human liver cell line, with measurements taken at 24 hours after chemical dosing in a 24-well plate.ATG_AR_TRANS is one of 30 assay component(s) measured or calculated from the ATG_TRANS assay. It is designed to make measurements of mRNA induction, a form of inducible reporter, as detected with fluorescence intensity signals by Reverse transcription polymerase chain reaction (RT-PCR) and Capillary electrophoresis technology.Data from the assay component ATG_AR_TRANS was analyzed into 1 assay endpoint. This assay endpoint, ATG_AR_TRANS, was analyzed in the positive analysis fitting direction relative to DMSO as the negative control and baseline of activity. Using a type of inducible reporter, measures of mRNA for gain-of-signal activity can be used to understand the reporter gene at the transcription factor-level as they relate to the gene AR. Furthermore, this assay endpoint can be referred to as a primary readout, because this assay has produced multiple assay endpoints where this one serves a reporter gene function. To generalize the intended target to other relatable targets, this assay endpoint is annotated to the nuclear receptor intended target family, where the subfamily is steroidal.
# Human liver HepG2 cells are transiently transfected with multiple reporter transcription units (MRTUs) in 6-well plates using FuGene 6 reagent (Roche; 3 ml FuGene/1 mg DNA). The MRTU constructs are regulated by a cis-regulating element (promoter). […] A major difference between the CIS and TRANS system is that in CIS activities of endogenous TFs are measured, whereas the TRANS assay evaluates changes in activities of exogenous, chimeric NR-Gal4 proteins. […] At the end of 24 hour incubation, total RNA was isolated using TriZol reagent (Invitrogen). The isolated RNA is then reverse-transcribed using oligo(dT) primer and Mo-MLV reverse transcriptase (Invitrogen) with DNAse I (Ambion) treatment for 30 min. The one-tenth of the produced cDNA was amplified by PCR using Taq DNA polymerase (Invitrogen) and two reporter sequence-specific primers. The PCR products were fluorescently labeled by primer extension with 6-arboxyfluorescein (6-FAM) 5'-labeled reporter sequence-specific primer (2 min at 95 C, 20 s at 68 C and 10 min at 72 C) and these products were digested with 5U of HpaI (New England Biolabs) for 2h at 37 C. The fragments were purified using Qiaquick PCR columns (Qiagen), analyzed on an ABI 3130xL genetic analyzer (Applied Biosystems) with peak positions identified by using a set of X-rhodamine (ROX)-labeled MapMarker1000 molecular weight standards (BioVentures). The raw capillary electrophoresis data was processed using Attagraph software (Attagene).
smiles,measurement,setting,value
CCOP(=S)(OCC)Oc1nc(Cl)n(C(C)C)n1,outcome,[1],inactive
same,outcome,[2],inactive
same,outcome,[3],inactive
same,AC50,[4],5.61 µM (active)
same,AC50,[5],29.9 µM (active)
same,outcome,[6],inactive
N#Cc1c(Cl)cccc1Cl,outcome,[1],inactive
same,outcome,[2],inactive
same,outcome,[3],inactive
same,outcome,[7],inactive
same,outcome,[5],inactive
same,outcome,[6],inactive
same,outcome,[8],inactive
CCCCC(C#N)(Cn1cncn1)c1ccc(Cl)cc1 (stereo unspecified),outcome,[1],inactive
same,outcome,[2],inactive
same,outcome,[3],inactive
same,outcome,[7],inactive
same,outcome,[5],inactive
same,outcome,[9],inactive
same,outcome,[6],inactive
Nc1c(Cl)c(F)nc(OCC(=O)O)c1Cl,outcome,[2],inactive
same,outcome,[3],inactive
same,outcome,[4],inactive
same,outcome,[5],inactive
same,outcome,[9],inactive
same,outcome,[6],inactive
same,outcome,[10],inactive
Nc1c(Cl)c(Cl)nc(C(=O)O)c1Cl,outcome,[2],inactive
same,outcome,[3],inactive
same,outcome,[5],inactive
same,outcome,[6],inactive
same,outcome,[8],inactive
CCCN(CC)CC1COC2(CCC(C(C)(C)C)CC2)O1 (stereo unspecified),outcome,[2],inactive
same,AC50,[3],19.9 µM (active)
same,AC50,[4],9.19 µM (active)
same,outcome,[7],inactive
same,outcome,[5],inactive
same,AC50,[6],25.3 µM (active)
same,outcome,[8],inactive
Cn1c(-c2ccccc2)cc(-c2ccccc2)[n+]1C,outcome,[2],inactive
same,outcome,[3],inactive
same,outcome,[4],inactive
same,outcome,[5],inactive
same,outcome,[9],inactive
same,outcome,[6],inactive
same,outcome,[8],inactive
C=C(C)CN(CC)c1c([N+](=O)[O-])cc(C(F)(F)F)cc1[N+](=O)[O-],outcome,[2],inactive
same,outcome,[3],inactive
same,AC50,[4],25.1 µM (active)
same,outcome,[7],inactive
same,AC50,[5],30.7 µM (active)
same,outcome,[9],inactive
same,outcome,[6],inactive
same,outcome,[8],inactive
CCN(CC)C(=O)C(C)Oc1cccc2ccccc12 (stereo unspecified),outcome,[2],inactive
same,outcome,[3],inactive
same,outcome,[7],inactive
same,AC50,[5],29.8 µM (active)
same,outcome,[6],inactive
same,outcome,[8],inactive
COP(=O)(OC)O/C(C)=C/C(=O)N(C)C,outcome,[2],inactive
same,outcome,[3],inactive
same,outcome,[4],inactive
same,outcome,[5],inactive
same,outcome,[6],inactive
Cc1ccc(N=CN(C)C=Nc2ccc(C)cc2C)c(C)c1,outcome,[2],inactive
same,outcome,[3],inactive
same,outcome,[4],inactive
same,outcome,[7],inactive
same,outcome,[6],inactive
CCN(CC)c1nc(C)cc(OP(=S)(OC)OC)n1,outcome,[2],inactive
same,outcome,[3],inactive
same,AC50,[4],25.4 µM (active)
same,outcome,[7],inactive
same,AC50,[5],15.5 µM (active)
same,AC50,[6],50 µM (active)
same,outcome,[8],inactive
CCCCC(O)(Cn1cncn1)c1ccc(Cl)cc1Cl (stereo unspecified),outcome,[2],inactive
same,outcome,[3],inactive
same,AC50,[4],23.6 µM (active)
same,outcome,[7],inactive
same,AC50,[5],16.9 µM (active)
same,outcome,[6],inactive
CC(C)N1C(=O)c2ccccc2NS1(=O)=O,outcome,[2],inactive
same,outcome,[3],inactive
same,AC50,[4],14.9 µM (active)
same,outcome,[5],inactive
same,outcome,[9],inactive
same,outcome,[6],inactive
CNC(=O)Oc1cccc2ccccc12,outcome,[2],inactive
same,outcome,[3],inactive
same,outcome,[4],inactive
same,outcome,[7],inactive
same,AC50,[5],50 µM (active)
same,outcome,[6],inactive
same,outcome,[8],inactive
C=CCOC(=O)C(C)(C)OC(=O)c1cc(-n2c(=O)cc(C(F)(F)F)n(C)c2=O)ccc1Cl,outcome,[2],inactive
same,outcome,[3],inactive
same,outcome,[4],inactive
same,outcome,[6],inactive
same,outcome,[8],inactive
COC(=O)c1c(C(F)F)nc(C(F)(F)F)c(C2=NCCS2)c1CC(C)C,outcome,[2],inactive
same,outcome,[3],inactive
same,AC50,[4],0.879 µM (active)
same,outcome,[7],inactive
same,AC50,[5],19.6 µM (active)
same,outcome,[9],inactive
same,outcome,[6],inactive
same,outcome,[8],inactive
Cc1nc(N(C)C)nc(OC(=O)N(C)C)c1C,outcome,[2],inactive
same,outcome,[3],inactive
same,outcome,[4],inactive
same,outcome,[5],inactive
same,outcome,[6],inactive
same,outcome,[8],inactive
COCC(C)N(C(=O)CCl)c1c(C)csc1C (stereo unspecified),outcome,[2],inactive
same,outcome,[3],inactive
same,AC50,[4],1.84 µM (active)
same,outcome,[5],inactive
same,outcome,[6],inactive
N#CN=C1SCCN1Cc1ccc(Cl)nc1,outcome,[2],inactive
same,outcome,[3],inactive
same,outcome,[5],inactive
same,outcome,[9],inactive
same,outcome,[6],inactive
same,outcome,[8],inactive
